pPAFAH inh: pPAFAH enzyme inhibitors, primary screen, biochemical, fluorescence polarization, human; inhibition, % at 3.39 µM; Platelet-activating factor acetylhydrolase (Homo sapiens), Q13093; recombinant pPAFAH, FP-rhodamine probe fluorescence polarization; 1.5% of 330,000 active;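 active = inhibition above the mean inhibition across the screen plus 3 SD, cut at about 25% in these data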;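 also: inhibitors block binding of the rhodamine activity-based probe so polarization drops; 0% = enzyme with DMSO and 100% = wells lacking pPAFAH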
PAFAH1B3 FP inh: PAFAH1B3 enzyme inhibitors, primary screen, biochemical, fluorescence polarization, human; recombinant PAFAH1B3, FP-rhodamine probe; inhibition, % at 3.39 µM; 0.28% of 340,000 active;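 active = inhibition above the screen-wide average of all tested compounds plus 3 SD, cut at about 25% in these data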;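 also: 0% = enzyme with DMSO only and 100% = wells lacking PAFAH1B3 protein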
Target sequence (Q15102 whole entry, looked up): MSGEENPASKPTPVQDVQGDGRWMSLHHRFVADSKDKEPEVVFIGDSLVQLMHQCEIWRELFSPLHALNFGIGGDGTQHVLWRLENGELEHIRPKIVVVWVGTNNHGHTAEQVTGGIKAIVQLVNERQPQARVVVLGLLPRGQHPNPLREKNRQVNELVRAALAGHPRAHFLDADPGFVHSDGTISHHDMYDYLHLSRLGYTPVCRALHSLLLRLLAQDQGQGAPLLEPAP
PAFAH2 FP inh: PAFAH2 enzyme inhibitors, primary screen, biochemical, fluorescence polarization, human | 0.99% of 340,000 active | AID 492956, 2010 | inhibition, % at 3.39 µM | Platelet-activating factor acetylhydrolase 2, cytoplasmic (Homo sapiens), Q99487 | recombinant PAFAH2, FP-rhodamine activity probe;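 active = inhibition above the mean over all tested compounds plus 3 SD, cut at about 30% in these data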;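 also: inhibitors block probe labeling of enzyme so polarization drops; 0% = enzyme with DMSO and 100% = wells lacking PAFAH2 protein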
Fam108B inh: mouse Fam108B serine hydrolase inhibitors, primary screen, counter-screen for RBBP9 inhibitor project, biochemical, fluorescence polarization | recombinant Fam108B, FP-Rh probe fluorescence polarization | AID 1947, 2009 | 0.33% of 300,000 active | inhibition, % at 9.51 µM;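 active = inhibition above the screen mean inhibition plus 3 SD, computed separately per campaign, cut at about 18% in these data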;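 also: inhibitors lower polarization as less probe binds the enzyme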
PAFAH1B2 FP inh: PAFAH1B2 enzyme inhibitors, primary screen, biochemical, fluorescence polarization, human | inhibition, % at 3.39 µM | recombinant PAFAH1B2, FP-rhodamine activity probe | 1.2% of 340,000 active;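 active = inhibition above the mean of all tested compounds plus 3 SD, cut at about 24% in these data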;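 also: 0% = enzyme with DMSO and 100% = wells lacking PAFAH1B2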
PME-1 inh: PME-1 inhibitors via competitive probe labeling, primary screen, biochemical, fluorescence polarization, FP-Rh probe, HTS. Protein phosphatase methylesterase 1 (Homo sapiens), Q9Y570. recombinant PME-1. inhibition, % at 5.9 µM. 0.53% of 320,000 active. AID 2130, 2009;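 active = inhibition above the campaign mean of all compounds plus 3 SD, cut at about 26% in these data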;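 also: competitive labeling of PME-1 active site by serine hydrolase directed probe; 0% = PME-1 with DMSO and 100% = wells lacking PME-1 enzyme; inhibitors block probe labeling so polarization falls and inhibition rises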
Target sequence (Q9Y570 whole entry, looked up): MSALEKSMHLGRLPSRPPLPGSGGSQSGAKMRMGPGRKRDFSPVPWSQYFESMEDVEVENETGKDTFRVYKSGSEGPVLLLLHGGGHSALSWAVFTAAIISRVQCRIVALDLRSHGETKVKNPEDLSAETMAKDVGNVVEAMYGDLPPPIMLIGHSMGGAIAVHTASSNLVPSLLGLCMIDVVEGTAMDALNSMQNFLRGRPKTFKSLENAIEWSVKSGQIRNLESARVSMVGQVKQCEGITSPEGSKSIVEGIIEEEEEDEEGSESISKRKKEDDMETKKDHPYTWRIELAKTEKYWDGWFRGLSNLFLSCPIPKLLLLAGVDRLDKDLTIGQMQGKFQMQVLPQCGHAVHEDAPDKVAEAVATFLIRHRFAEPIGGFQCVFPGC
Fam108b confirm: mouse Fam108b serine hydrolase inhibitors, confirmation, counter-screen for RBBP9 inhibitor project, biochemical, fluorescence polarization, triplicate. shares compounds with Fam108B inh. recombinant Fam108b, FP-Rh probe fluorescence polarization. 44% of 930 active. inhibition, % at 9.51 µM. AID 1978, 2009;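 active = inhibition above a limit from the primary screen, the mean over all compounds plus 3 SD, cut at about 19% in these data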;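 also: 0% = median of active Fam108b wells and 100% = catalytically dead S170A mutant; inhibitors free the probe so polarization falls as inhibition rises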
Fam108b ABPP HTS: inhibition of mouse Fam108b by HTS hits, late-stage follow-up, biochemical, gel-based ABPP, soluble recombinant form; shares compounds with Fam108B inh; fluorophosphonate probe; inhibition, % at 20 µM; 44% of 260 active; AID 588649, 2011; in the data active = inhibition above about 40%
Active calls of the source: *; · = not tested or not shown; ! = a repeat was not active. Rows were chosen to be rich in hits. Some 2.9% of all compounds tested hit in one or more screens of this group.

SMILES	pPAFAH inh	PAFAH1B3 FP inh	PAFAH2 FP inh	Fam108B inh	PAFAH1B2 FP inh	PME-1 inh	Fam108b confirm	others
c1cncc(CNC2CCCc3ccccc32)c1 (stereo not given)	6	3	-8	1	0	4	·
CC(C)C12CN3CC(C(C)C)(CN(C1)C3c1ccccc1O)C2=O (stereo not given)	6	3	-1	-4	0	0	·
O=[N+]([O-])c1ccc(NN=Cc2cccc(O)c2O)cc1	·	·	·	·	·	·	·	Fam108b ABPP HTS=40*
COc1ccc2[nH]c3c(N4CCc5ccccc5C4)ncnc3c2c1	33*	15	10	19*	10	30*	-5
COc1cc(C)c(Br)cc1S(=O)(=O)NCc1cccs1	1	6	-7	-2	7	2	·
CCCCC(=O)Nc1nc(C)c(-c2csc(Nc3ccccc3OC)n2)s1	17	7	-1	5	9	17	·
CCn1c(CSc2nnc3ccccn23)nc2cc(C(=O)O)ccc21	26*	44*	60*	50*	49*	41*	55*	Fam108b ABPP HTS=0
Cc1ccc(Cl)cc1NC1=C/C(=N\S(=O)(=O)c2cccs2)c2ccccc2C1=O	25*	58*	31*	24*	28*!	24	20*
CC1=CC(=O)c2c(O)ccc(O)c2C1=O	70*	·	·	71*	·	26	43*	Fam108b ABPP HTS=65*
O=C(Nc1cccc(-c2csc(Nc3ccccc3)n2)c1)c1cc([N+](=O)[O-])cc(C(F)(F)F)c1	30*	27*	-14	37*	28*	31*	21*
Cc1sc(NC(=O)C2CCCCC2C(=O)O)c(C(N)=O)c1-c1ccccc1 (stereo not given)	5	4	-1	-3	1	2	·
COc1nc2ccccc2nc1N1CCN(Cc2ccc3c(c2)OCO3)CC1	·	-1	-4	·	3	·	·
O=C1C(=O)c2ccc(-c3ccccc3)cc2-c2ccccc21	19	58*	51*	54*	9	16	69*	Fam108b ABPP HTS=15
COc1cc(/C=N/Nc2nc(-c3ccc(S(=O)(=O)N(C)C)cc3)cs2)ccc1O	9	10	-2	21*	9	28*	9
CCOC(=O)c1ccc(Nc2cc(C)nc(-c3ccccc3)n2)cc1	-5	-1	-13	18*	-5	-26	-13
O=C(C1CC1)N1CCN(S(=O)(=O)c2ccc3c(c2)OCCO3)CC1	2	10	-3	-1	1	-1	·
Cc1cc(/C=C(/C#N)c2nc3ccccc3[nH]2)c(C)n1-c1cccc([N+](=O)[O-])c1	10	7	-10	25*	8	7	-11
CC(=NNC(=O)c1cccs1)c1ccc2c(c1)OCCO2	2	4	7	·	7	·	·
Nc1ccccc1-c1nnn(CC(=O)N2CCCc3ccccc32)n1	-6	-1	8	2	-4	-3	·
Cc1ccc(C(C)C)c(O)c1	6	12	16	1	3	3	·
CCOC(=O)C(=O)c1cn(C2OCC(OC(C)=O)C(OC(C)=O)C2OC(C)=O)c2ccccc12 (stereo not given)	5	9	-7	-3	1	4	·
COc1ccc(Nc2nc3ccccc3nc2NS(=O)(=O)c2cccs2)c(OC)c1	9	11	15	23*	-4	0	13
O=C(CCNC(=O)c1ccc(Cl)cc1)Nc1ccncc1	3	2	5	-1	7	1	·
O=[N+]([O-])c1ccc(N/N=C/c2ccc(O)c(O)c2O)c(S(=O)(=O)N2CCOCC2)c1	·	11	13	·	7	·	·
Cc1c(C(=O)c2ccc(N(C)C)cc2)c2ccccn2c1CCC#N	1	-3	10	5	2	4	·
SMILES	pPAFAH inh	PAFAH1B3 FP inh	PAFAH2 FP inh	Fam108B inh	PAFAH1B2 FP inh	PME-1 inh	Fam108b confirm	others
Cc1[nH]c2ccccc2c1C=NNC(=O)c1cccc(S(=O)(=O)Nc2cccc(C(F)(F)F)c2)c1	·	·	·	·	·	·	·	Fam108b ABPP HTS=95*
CN(C)S(=O)(=O)c1cccc(COC(=O)C2=COCCO2)c1	9	-3	18	2	2	6	·
COc1ccccc1CN1CCNC(=O)C1CC(=O)NC1Cc2ccccc2C1 (stereo not given)	6	-7	-5	-3	0	4	·
Cc1ccc(S(=O)(=O)Nc2ccncc2)c(C)c1N(C)S(=O)(=O)c1ccc(F)cc1	2	11	-1	1	5	-9	·
COC(=O)C(NNc1ccccc1)(NC(=O)c1cccc(F)c1)C(F)(F)F (stereo not given)	2	10	5	0	0	-5	·
Cc1ccc(Nc2nc(-c3sc(NC(=O)c4ccc([N+](=O)[O-])cc4)nc3C)cs2)cc1	15	·	·	22*	·	11	8
Cc1ccccc1CC(=O)N1CCCc2ccccc21	4	7	-4	6	7	2	·
OCCNc1c2ccccc2nc2c(F)c(F)c(F)c(F)c12	6	14	1	5	1	9	·
O=C1NC(=S)N/C1=C/c1cc2c(cc1[N+](=O)[O-])OCO2	4	20	11	47*	14	15	12
Oc1ccc(N=Cc2ccc(O)c(O)c2)cc1	34*	34*	18	36*	13	47*	1
Cc1c(NC(=O)Nc2ccc(Cl)c(Cl)c2)sc(=S)n1C	19	21	-1	32*	9	30*	25*
CCN(CC)c1ccc(S(=O)(=O)N2CCOCC2)cc1NC(=O)COC(=O)c1ccco1	2	8	29	-3	6	22	·
COCCNC(=O)c1onc(CSc2ccc(C(C)C)cc2)c1C(=O)O	8	3	-3	-3	18	2	·
CCN(CC)S(=O)(=O)c1ccc(Nc2ccc(-c3ccc4c(c3)OCCO4)nn2)cc1	6	10	2	20*	1	-68	-127
COc1ccc(OC)c(C(c2c(C)[nH][nH]c2=O)c2c(C)[nH][nH]c2=O)c1	-4	4	6	-7	0	-4	·
CCn1c(CSc2n[nH]c(N)n2)nc2cc(C(=O)O)ccc21	25*	36*	52*	30*	38*	31*	41*	Fam108b ABPP HTS=0

High-throughput results from PubChem BioAssay.
